Values joined by “and” are separate entries in the source; they are usually repeats but may differ in a detail not shown here. Equal values may be shown once. Records with an inconclusive call do not appear. Active and inactive are the calls of the source. Unless noted, calls follow the shape of the dose curve; as a rule, active = well fitted curve in the direction sought with a large enough effect; inconclusive = small, poorly fitted or top-dose-only effect, or another doubt; inactive = no such curve, though single readings can be large; an effect the other way counts as inactive or inconclusive.

Here are results for three compounds from PubChem BioAssay (NCATS).

The nature of assay [1]: AP1 Signaling Pathway (AID 357; active = well fitted curve in either direction with a large enough effect, not every such curve was filed as active;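 also: ME-180 reporter cells stimulated with EGF at its EC50 level; % is scaled to controls: 0 for no effect and ±100 for the full control effect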). Conditions: ME-180 AP-1-bla reporter, EGF-induced, beta-lactamase ratio, 5 h. The method in brief: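 A ratiometric CCF4 readout (405 nm excitation; 460 and 530 nm emission) quantified AP-1-driven beta-lactamase in ME-180 cells after 5 h with compound and EC50 EGF; AC50 values were derived for activators and inhibitors.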
Assay [2] addresses Cytochrome P450 1A2 (Homo sapiens) (UniProt P05177). The experiment in a line: p450-cyp1a2 (AID 410; calls by dose curve; also: potency is read from the fitted curve at half-maximal effect). An outline of the steps: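 Luminescent demethylation readout: Luciferin-ME (100uM, equal to Km) turned over by 20nM CYP1A2 for 60 min at room temperature after NADPH regeneration addition, following 10 min compound preincubation. Normalization used 57 uM furafylline as full inhibition.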

Assay [3] is described as follows: Stat Signaling Pathway (AID 446; active = well fitted curve in either direction with a large enough effect, not every such curve was filed as active;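 also: ME-180 cervical cancer cells given 40 pM IL-6 alongside compound; SIE-controlled beta-lactamase reporter measured as 460/530 nm FRET emission ratio; % is scaled to controls: 0 for no effect and ±100 for the full control effect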). The note with it: ME-180 (cervical carcinoma) SIE beta-lactamase reporter, IL-6 stimulated, 5 h. The method in brief: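 Normalization used AC90 stimulation (300 pM IL-6) and AC90 inhibition (125 nM pan-JAK inhibitor at 40 pM IL-6). The underlying signal is SIE-driven beta-lactamase in ME-180 cells after 5 h IL-6 exposure with compound.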
Assay [4] has as its target Glucocorticoid receptor (Homo sapiens) (UniProt P04150). In words: GR-GFP Redistribution (AID 450;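 active = compounds whose dose series gives a full or clear partial fitted curve of increased nuclear translocation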; also: potency is read from the fitted curve at half-maximal effect). Conditions: U2OS GR-GFP nuclear translocation, laser cytometry, 2 h.
The target is the same in assay [5]. In words: GR-EFC Redistribution (AID 451; calls by dose curve; also: potency is read from the fitted curve at half-maximal effect). The note with it: CHO-K1 GR-EFC translocation, beta-gal luminescence, 2 h. The method in brief:
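CHO-K1 cells stably expressing nuclear-localized β-gal enzyme acceptor and GR fused C-terminally to the enzyme donor fragment; ligand-driven nuclear translocation restores β-gal by complementation. Compounds titrated up to 46 uM final, 2 h at 37 °C; luminescence read.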

The target in assay [6] is Mitogen-activated protein kinase 10 (Mus musculus) (UniProt Q61831). In words: JNK3 AlphaScreen Assay (AID 530; active = well fitted curve in either direction with a large enough effect, not every such curve was filed as active;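 also: kinase came from lysate of stimulated human HepG2 cells; signal reports phosphorylation of biotinylated GST-cJun 1-79 at Ser73 with 10 µM ATP; % is scaled to controls: 0 for no effect and ±100 for the full control effect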). The method in brief: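 Phosphorylation of biotinylated GST-cJun(1-79) at Ser73 is measured by AlphaScreen proximity luminescence. Enzyme is JNK3 in HepG2 lysates activated with interleukin-1beta and tumor necrosis factor alpha; ATP is 10 uM final.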
Assay [7] deals with 3',5'-cyclic-AMP phosphodiesterase 4B (Homo sapiens) (UniProt Q07343). In words: qHTS Assay for Inhibitors of PDE-IV (AID 607; active = well fitted activation curve with a large enough effect in the main read-out, with a control signal flat, not every such curve was filed as active; also: % of control where 0% means no effect). An outline of the steps:
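HEK293 ACTOne cells with CNG channel (1000/well), endogenous PDE4; membrane potential dye, compounds up to 22.9 uM final. Fluorescence Ex 535/Em 590; RO 20-1724 (100 uM final) as reference.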

Assay [8] deals with Guanine nucleotide-binding protein G(i) subunit alpha-1 (Homo sapiens) (UniProt P63096). In words: qHTS Assay for Inhibitors of RGS12 GoLoco Motif Activity (Green Fluorophore) (AID 879).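 Also: 0% = labeled peptide with Gαi1 and full inhibition = labeled peptide alone without protein; negative values mean loss of peptide binding seen as reduced polarization.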 The method in brief: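 A drop in FITC polarization marked displacement of the FITC-tagged RGS12 GoLoco peptide (10 nM) from Gαi1 (50 nM). Compounds were incubated 10 min at room temperature in Tris pH 7.5 buffer containing 150 mM NaCl, 0.1 mM GDP and 0.05% NP40; unlabeled peptide titration served as control.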
Sequence of Guanine nucleotide-binding protein G(i) subunit alpha-1 (Homo sapiens) (P63096 whole entry, looked up): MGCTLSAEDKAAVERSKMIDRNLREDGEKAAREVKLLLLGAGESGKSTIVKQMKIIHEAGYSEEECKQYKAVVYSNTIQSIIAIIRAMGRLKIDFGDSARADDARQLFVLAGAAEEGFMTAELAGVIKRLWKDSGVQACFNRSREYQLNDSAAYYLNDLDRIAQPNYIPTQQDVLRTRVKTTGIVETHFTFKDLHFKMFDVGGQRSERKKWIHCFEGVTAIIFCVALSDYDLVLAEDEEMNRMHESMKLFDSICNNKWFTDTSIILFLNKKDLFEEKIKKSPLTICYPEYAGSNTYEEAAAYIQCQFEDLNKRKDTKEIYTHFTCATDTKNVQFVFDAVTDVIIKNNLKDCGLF

The target of assay [9] is Cytochrome P450 3A4 (Homo sapiens) (UniProt P08684). In words: qHTS Assay for Inhibitors and Substrates of Cytochrome P450 3A4 (AID 884). Also: nearly all actives have a fitted effect of over 50% in size. Also: potency is read from the fitted curve at half-maximal effect. An outline of the steps: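 Luminescent readout of luciferin produced by CYP3A4 (20 nM) dealkylation of Luciferin-PPXE, 25 uM (its KM). NADPH-driven reaction ran 60 min at RT after 10 min compound preincubation; data scaled to 57 uM ketoconazole as 100% inhibition.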
Sequence of Cytochrome P450 3A4 (Homo sapiens) (P08684 whole entry, looked up): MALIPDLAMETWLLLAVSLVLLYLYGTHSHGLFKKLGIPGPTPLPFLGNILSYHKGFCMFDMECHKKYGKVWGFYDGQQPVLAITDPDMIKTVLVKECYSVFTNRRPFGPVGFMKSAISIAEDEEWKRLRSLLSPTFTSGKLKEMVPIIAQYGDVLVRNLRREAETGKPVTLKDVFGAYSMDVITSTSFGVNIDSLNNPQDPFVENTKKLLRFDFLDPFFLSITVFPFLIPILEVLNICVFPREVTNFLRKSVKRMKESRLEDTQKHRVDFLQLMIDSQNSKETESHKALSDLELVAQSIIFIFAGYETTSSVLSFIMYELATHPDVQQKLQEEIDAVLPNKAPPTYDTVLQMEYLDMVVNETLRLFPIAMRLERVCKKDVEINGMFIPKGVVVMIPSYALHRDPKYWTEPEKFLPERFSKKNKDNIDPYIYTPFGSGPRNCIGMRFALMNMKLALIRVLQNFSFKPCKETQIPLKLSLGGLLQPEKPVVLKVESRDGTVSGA

In assay [10] the target is Cytochrome P450 2C19 (Homo sapiens) (UniProt P33261). In words: qHTS Assay for Inhibitors and Substrates of Cytochrome P450 2C19 (AID 899). Also: nearly all actives have a fitted effect of over 60% in size. Also: potency is read from the fitted curve at half-maximal effect. An outline of the steps: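 In 50mM KPO4, the reaction held 5nM enzyme and KM-level (10uM) Luciferin-H EGE; it ran 60 min at 37C after NADPH regeneration and a 10 min compound preincubation. Luminescence values were scaled to 57uM ketoconazole as complete inhibition.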
Sequence of Cytochrome P450 2C19 (Homo sapiens) (P33261 whole entry, looked up): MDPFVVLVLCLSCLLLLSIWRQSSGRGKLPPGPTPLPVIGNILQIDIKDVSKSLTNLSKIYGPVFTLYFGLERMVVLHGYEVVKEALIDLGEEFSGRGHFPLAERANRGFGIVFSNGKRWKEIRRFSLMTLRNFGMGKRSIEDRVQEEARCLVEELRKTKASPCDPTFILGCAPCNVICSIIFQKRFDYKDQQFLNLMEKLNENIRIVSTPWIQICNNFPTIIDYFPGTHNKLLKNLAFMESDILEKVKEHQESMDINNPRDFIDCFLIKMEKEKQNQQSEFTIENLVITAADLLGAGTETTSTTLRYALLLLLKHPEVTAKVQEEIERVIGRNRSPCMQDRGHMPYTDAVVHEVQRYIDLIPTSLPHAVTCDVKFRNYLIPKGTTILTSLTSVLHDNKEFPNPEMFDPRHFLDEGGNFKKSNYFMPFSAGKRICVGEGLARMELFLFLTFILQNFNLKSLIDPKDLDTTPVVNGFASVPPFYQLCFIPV

The target of assay [11] is Pyruvate kinase (Leishmania mexicana) (UniProt Q27686). In words: qHTS Validation Assay for Inhibitors of Leishmania Mexicana Pyruvate Kinase (AID 945).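 Also: 0% = DMSO only neutral control wells.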 The method in brief:
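Purified LmPYK (E451W mutant, 0.2 nM) was incubated 1 h at room temperature with 0.5 mM PEP and 0.1 mM ADP in 50 mM imidazole pH 7.2, 50 mM KCl, 7 mM MgCl2; ATP formed was read by PKLight luminescence, normalized to DMSO wells.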
On the technique in general: qHTS replaces the single test concentration by a dilution series.

The target in assay [12] is Alpha-galactosidase A (Homo sapiens) (UniProt P06280). The experiment in a line: Counterscreen for Glucocerebrosidase Inhibitors: qHTS Assay for Human alpha-Galactosidase at pH 4.5 (AID 992). Also: 0% is about no effect. The method in brief: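 Steps: enzyme (2 nM final), then compound across 0.7 nM to 77 uM, then 80 uM fluorogenic galactopyranoside substrate; incubate 20 min at room temperature; quench at pH 10; measure fluorescence at 365/440 nm.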
In general terms: A counterscreen serves to expose hits that act by an unwanted route or on another target.

In assay [13] the target is alpha-glucosidase (Oryza sativa, rice) (UniProt Q653V4). In words: Counterscreen for Glucocerebrosidase Inhibitors: qHTS Assay for Rice alpha-Glucosidase at pH 5.0 (AID 997).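 Also: 0% = full activity with enzyme and -100% = basal without enzyme.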 The method in brief: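 Endpoint fluorogenic assay at pH 5.0: compounds (0.7 nM to 77 uM) titrated against 4 nM rice enzyme and 400 uM 4-MU-alpha-glucoside for 20 min at room temperature; NaOH/glycine stop, read ex 365/em 440 nm, Hill-fitted AC50.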

Assay [14] is described as follows: qHTS Assay for Lipid Storage Modulators (AID 1519; calls by dose curve). The note with it: Drosophila S3 cells, BODIPY lipid droplet/cell ratio, laser cytometry, cells loaded with oleic acid. The method in brief: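 Cells seeded at 5,000 per well were treated with compounds over a concentration series and loaded with oleic acid (400 uM, as added). Lipid droplet fluorescence (488 nm excitation, 500-530 nm channel) was read by laser-scanning cytometry and normalized to 20 uM Triacsin C.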

Assay [15] has as its system Zika virus NS2B-NS3 protease. The experiment in a line: Primary screen GU AMC qHTS for Zika virus inhibitors (AID 1347154).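 Also: 0% = no-inhibitor control and -100% = no-enzyme control; nearly all actives have a fitted effect of over 70% in size.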 The method in brief:
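Unlinked Zika NS2B hydrophilic domain/NS3 protease domain noncovalent complex (25 nM final) in 10 mM Tris-HCl pH 8.0, 0.01% Tween 20, with AMC peptide substrate. Fluorescence (ex 340, em 450 nm) change over 15 min, room temperature; percent inhibition fitted to 4-parameter Hill equation.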

The nature of assay [16]: NFAT Signaling Pathway (AID 444; active = well fitted curve in either direction with a large enough effect, not every such curve was filed as active;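 also: carbachol stimulus at about its EC50 of 1 µM final; % is scaled to controls: 0 for no effect and ±100 for the full control effect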). The note with it: Jurkat NFAT-bla M1, carbachol, beta-lactamase ratio, 5 h; at 38 µM (top of the series). An outline of the steps:
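Jurkat cells carrying an NFAT-driven β-lactamase reporter and co-transfected muscarinic M1 receptor were treated with compound plus carbachol (1 uM final, an EC50 level) for 5 h at 37 °C. CCF4 loading followed for 1 h at RT; 460/530 nm ratio gave %activity.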

Assay [17] has as its target Cytochrome P450 2C9 (Homo sapiens) (UniProt P11712). The experiment in a line: qHTS Assay for Inhibitors and Substrates of Cytochrome P450 2C9 (AID 883). Also: % is scaled to controls: 0 for no effect and ±100 for the full control effect; nearly all actives have a fitted effect of over 60% in size. The method in brief:
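CYP2C9 deoxyluciferin hydroxylation, 37C, 60 min with NADPH regeneration; 10nM enzyme, 100uM Luciferin-H (KM). Glo detection reagent stopped reaction; luminescence normalized to sulphaphenazole (57uM) full inhibition.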

Assay [18] deals with Cytochrome P450 3A4 (Homo sapiens) (UniProt P08684). In words: qHTS Assay for Activators of Cytochrome P450 3A4 (AID 885). Also: nearly all actives have a fitted effect of over 65% in size. The method in brief: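 Human CYP3A4 dealkylates Luciferin-PPXE to luciferin, which luciferase detection converts to light. Substrate was at its KM (25uM), buffer 200mM KPO4, reaction 60 min at RT.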
Assay [19] has as its target Cytochrome P450 2D6 (Homo sapiens) (UniProt P10635). In words: qHTS Assay for Inhibitors and Substrates of Cytochrome P450 2D6 (AID 891). Also: nearly all actives have a fitted effect of over 60% in size. Also: potency is read from the fitted curve at half-maximal effect. An outline of the steps:
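Luminescent read-out of luciferin formed by 5 nM human CYP2D6 demethylating 30 uM Luciferin-ME EGE (Km level) over 60 min at room temperature after NADPH regeneration addition. Data normalized to full inhibition by 1.43 uM quinidine.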

The nature of assay [20]: Confirmation and Secondary Assay for Modulators of Hemoglobin Beta Chain Splicing at IVS2 654 locus (AID 910).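 Also: per-well total GFP intensity by laser scanning cytometry after 2-day treatment; % of control where 0% means no effect.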 The method in brief:
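HeLa cells stably carrying EGFP interrupted by mutant beta-globin IVS2-654 intron (CMV-driven) were treated with compound for 2 days at 37C; corrected splicing was scored as total peak GFP intensity per well (488 nm excitation, 500-520 nm emission).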

The nature of assay [21]: Confirmation and Secondary Assay for Modulators of Hemoglobin Beta Chain Splicing at IVS2 705 locus (AID 930).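 Also: HeLa cells stably expressing the EGFP-705 splicing reporter; % of control where 0% means no effect.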 An outline of the steps: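 Restored EGFP fluorescence after 2-day compound exposure reports splicing correction in IVS2-705 EGFP reporter HeLa cells; positive control was 500 nM splice-blocking PNA oligo. Signal measured as well total peak GFP intensity (488 nm excitation).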

In assay [22] the target is Muscarinic acetylcholine receptor M1 (Rattus norvegicus) (UniProt P08482). The experiment in a line: qHTS Assay for Antagonists of Acetylcholine Muscarinic M1 Receptor: Kinetic Measurement of Intracellular Calcium Response (AID 943).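 Also: Fluo-4 calcium signal as peak divided by basal fluorescence over 4 min; nearly all actives have a fitted effect of over 75% in size.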 An outline of the steps:
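Antagonism measured as reduction of carbachol-evoked (EC80, 100 nM final) calcium flux in rat M1-CHO cells after 10 min compound exposure. Fluo-4 signal read kinetically; ratio of maximal to basal fluorescence.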

The target of assay [23] is Pyruvate kinase PKM (Homo sapiens) (UniProt P14618). The experiment in a line: qHTS Assay for Activators of Human Muscle Pyruvate Kinase (AID 954; active = well fitted curve in the direction sought with a large enough effect, not every such curve was filed as active;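 also: 0% = uninhibited enzyme and -100% = no enzyme or full thiadiazolimine inhibition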). An outline of the steps:
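Compound pinned into substrate mix (0.5 mM PEP, 0.1 mM ADP), then 0.1 nM PKM2 added; 1 h, RT. Stop/detection luciferase reagent added, luminescence read. Normalized to no-inhibition and no-enzyme or reference-inhibitor controls.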

Assay [24] addresses DNA dC->dU-editing enzyme APOBEC-3G (Homo sapiens) (UniProt Q9HC16). The experiment in a line: qHTS for inhibitors of Vif-A3G interactions: Validation (AID 588379). Also: 0% is about no effect. The method in brief: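 Yellow fluorescence (Ex 488, Em 500-530) of Vif-coexpressing HeLa A3G-eYFP cells, scanned by Acumen cytometer, reports blocked A3G degradation. Cells plated at 700/well overnight at 37 deg C before compound addition, then a further overnight compound incubation at 37 deg C.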

In assay [25] the target is Ubiquitin carboxyl-terminal hydrolase 1 (Homo sapiens) (UniProt O94782). The experiment in a line: Inhibitors of USP1/UAF1: Pilot qHTS (AID 504865).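 Also: rhodamine fluorescence freed from ubiquitin-rhodamine substrate followed over time; top concentration of the series differs between compounds; % is scaled to controls: 0 for no effect and ±100 for the full control effect; nearly all actives have a fitted effect of over 35% in size.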 An outline of the steps: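 Enzyme-free wells gave the negative control, while test wells held 1nM USP1/UAF1 preincubated with compound for 15 min at room temperature. Ub-Rho at 150nM final started the reaction, and fluorescence at 480/540 nm was recorded kinetically.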

Sequence of Cytochrome P450 1A2 (Homo sapiens) (P05177 whole entry, looked up): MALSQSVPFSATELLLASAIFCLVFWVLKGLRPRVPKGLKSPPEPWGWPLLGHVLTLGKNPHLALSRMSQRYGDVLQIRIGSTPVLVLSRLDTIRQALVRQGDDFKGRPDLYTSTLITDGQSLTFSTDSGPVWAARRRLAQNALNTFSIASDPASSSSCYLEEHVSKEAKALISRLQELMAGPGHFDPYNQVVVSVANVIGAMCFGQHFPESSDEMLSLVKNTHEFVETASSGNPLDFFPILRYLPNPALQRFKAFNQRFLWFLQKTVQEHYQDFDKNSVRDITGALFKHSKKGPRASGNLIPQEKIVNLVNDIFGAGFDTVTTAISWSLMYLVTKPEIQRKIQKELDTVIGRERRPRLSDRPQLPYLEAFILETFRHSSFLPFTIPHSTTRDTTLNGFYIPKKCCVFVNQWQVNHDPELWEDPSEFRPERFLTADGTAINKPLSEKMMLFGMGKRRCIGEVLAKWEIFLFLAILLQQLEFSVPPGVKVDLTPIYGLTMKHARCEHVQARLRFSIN
Sequence of 3',5'-cyclic-AMP phosphodiesterase 4B (Homo sapiens) (Q07343 whole entry, looked up): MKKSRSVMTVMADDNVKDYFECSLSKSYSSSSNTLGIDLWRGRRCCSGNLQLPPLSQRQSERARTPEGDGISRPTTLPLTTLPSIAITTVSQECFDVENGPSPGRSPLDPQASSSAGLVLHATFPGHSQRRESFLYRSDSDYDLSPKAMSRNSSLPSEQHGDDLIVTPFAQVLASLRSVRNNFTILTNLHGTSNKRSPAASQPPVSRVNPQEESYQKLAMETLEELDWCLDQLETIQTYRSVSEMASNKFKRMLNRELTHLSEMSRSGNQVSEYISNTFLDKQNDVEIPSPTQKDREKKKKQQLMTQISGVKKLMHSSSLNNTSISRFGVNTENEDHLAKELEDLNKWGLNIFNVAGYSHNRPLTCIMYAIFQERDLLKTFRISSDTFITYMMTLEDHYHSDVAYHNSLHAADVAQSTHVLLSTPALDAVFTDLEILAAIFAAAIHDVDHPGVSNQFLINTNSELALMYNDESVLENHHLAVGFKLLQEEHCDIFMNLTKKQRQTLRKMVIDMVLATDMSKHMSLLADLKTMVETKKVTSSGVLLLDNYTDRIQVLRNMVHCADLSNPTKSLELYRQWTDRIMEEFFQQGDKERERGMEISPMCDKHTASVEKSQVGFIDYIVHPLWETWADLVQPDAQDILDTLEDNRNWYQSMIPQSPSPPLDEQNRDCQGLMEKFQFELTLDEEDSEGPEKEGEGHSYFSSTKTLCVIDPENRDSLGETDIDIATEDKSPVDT
Sequence of Glucocorticoid receptor (Homo sapiens) (P04150 whole entry, looked up): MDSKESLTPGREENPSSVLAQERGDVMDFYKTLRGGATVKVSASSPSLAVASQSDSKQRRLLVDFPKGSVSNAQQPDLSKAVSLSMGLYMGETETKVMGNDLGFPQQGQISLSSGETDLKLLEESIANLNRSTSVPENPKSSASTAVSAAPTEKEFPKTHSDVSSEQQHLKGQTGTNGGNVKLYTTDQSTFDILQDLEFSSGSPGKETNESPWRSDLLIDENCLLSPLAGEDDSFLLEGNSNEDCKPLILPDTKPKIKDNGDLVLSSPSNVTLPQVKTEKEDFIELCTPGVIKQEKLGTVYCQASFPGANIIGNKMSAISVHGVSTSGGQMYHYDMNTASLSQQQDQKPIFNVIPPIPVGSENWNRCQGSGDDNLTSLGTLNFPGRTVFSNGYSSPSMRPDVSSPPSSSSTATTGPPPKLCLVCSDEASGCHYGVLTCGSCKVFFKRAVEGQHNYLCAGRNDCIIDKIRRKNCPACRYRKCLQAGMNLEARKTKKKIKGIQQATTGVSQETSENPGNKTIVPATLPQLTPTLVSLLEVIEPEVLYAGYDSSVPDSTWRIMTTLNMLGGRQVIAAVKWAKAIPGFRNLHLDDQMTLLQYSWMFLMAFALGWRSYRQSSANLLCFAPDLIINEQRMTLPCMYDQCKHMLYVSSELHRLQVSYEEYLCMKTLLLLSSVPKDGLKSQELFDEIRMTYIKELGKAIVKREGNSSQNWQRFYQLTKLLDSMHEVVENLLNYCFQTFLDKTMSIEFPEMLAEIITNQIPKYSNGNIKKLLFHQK
Sequence of Cytochrome P450 2D6 (Homo sapiens) (P10635 whole entry, looked up): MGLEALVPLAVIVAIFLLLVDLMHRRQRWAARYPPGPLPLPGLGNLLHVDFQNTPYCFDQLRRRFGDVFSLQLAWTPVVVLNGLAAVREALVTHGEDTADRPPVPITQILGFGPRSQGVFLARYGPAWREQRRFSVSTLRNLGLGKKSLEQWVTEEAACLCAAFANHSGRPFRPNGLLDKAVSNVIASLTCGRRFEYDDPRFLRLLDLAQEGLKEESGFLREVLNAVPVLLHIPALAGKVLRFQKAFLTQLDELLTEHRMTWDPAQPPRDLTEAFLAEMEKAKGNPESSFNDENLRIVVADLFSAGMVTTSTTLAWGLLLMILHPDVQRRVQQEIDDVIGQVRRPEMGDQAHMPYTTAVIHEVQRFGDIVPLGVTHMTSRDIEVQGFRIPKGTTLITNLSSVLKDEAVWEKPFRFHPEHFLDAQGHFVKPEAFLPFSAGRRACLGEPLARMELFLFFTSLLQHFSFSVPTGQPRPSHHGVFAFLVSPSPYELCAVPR
Sequence of Pyruvate kinase (Leishmania mexicana) (Q27686 2-499 E452W): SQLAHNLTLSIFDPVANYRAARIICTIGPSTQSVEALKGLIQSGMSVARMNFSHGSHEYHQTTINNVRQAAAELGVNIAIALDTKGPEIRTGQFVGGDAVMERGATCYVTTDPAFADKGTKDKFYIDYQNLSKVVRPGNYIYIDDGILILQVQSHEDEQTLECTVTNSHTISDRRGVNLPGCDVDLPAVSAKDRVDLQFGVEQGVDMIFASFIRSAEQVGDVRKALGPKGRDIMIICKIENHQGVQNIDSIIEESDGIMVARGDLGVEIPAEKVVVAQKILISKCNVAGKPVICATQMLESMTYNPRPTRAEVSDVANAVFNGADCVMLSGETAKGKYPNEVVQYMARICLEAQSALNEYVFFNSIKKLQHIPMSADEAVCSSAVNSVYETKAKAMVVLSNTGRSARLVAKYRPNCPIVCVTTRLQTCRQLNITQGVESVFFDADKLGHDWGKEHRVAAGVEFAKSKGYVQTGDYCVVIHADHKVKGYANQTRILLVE
Sequence of DNA dC->dU-editing enzyme APOBEC-3G (Homo sapiens) (Q9HC16 whole entry, looked up): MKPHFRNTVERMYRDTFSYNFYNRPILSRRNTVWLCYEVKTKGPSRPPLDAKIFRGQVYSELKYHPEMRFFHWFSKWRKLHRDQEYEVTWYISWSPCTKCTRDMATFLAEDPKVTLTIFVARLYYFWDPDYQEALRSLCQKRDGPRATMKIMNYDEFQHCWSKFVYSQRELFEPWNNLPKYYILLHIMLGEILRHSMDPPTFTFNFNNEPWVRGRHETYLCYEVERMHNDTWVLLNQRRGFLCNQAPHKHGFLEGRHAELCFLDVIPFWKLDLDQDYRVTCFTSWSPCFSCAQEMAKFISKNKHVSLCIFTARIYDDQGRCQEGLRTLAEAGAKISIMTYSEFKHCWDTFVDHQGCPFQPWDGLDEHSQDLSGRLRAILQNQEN

With `Fc1ccc(C(c2ccc(F)cc2)N2CCN(C/C=C\c3ccccc3)CC2)cc1`, the activity change, negative = inhibition was -7.16% (inactive) in [1] (at 17.2 µM (top of the series)), 2.24% (inactive) in [1] (at 38 µM (top of the series)) and -8.39% (inactive) in [14] (at 25.7 µM (top of the series)). In addition, the Potency in assay [2] was 15.8 µM (active); in assay [4], > 46 µM (inactive) and > 20.6 µM (inactive); in assay [5], > 46 µM (inactive) and > 20.6 µM (inactive). For the same compound, the activity, negative = inhibition was 10.1% (inactive) in assay [3] (at 17.2 µM (top of the series)) and -6.11% (inactive) in [3] (at 38 µM (top of the series)). In addition, the Potency result in assay [6], in assay [7], in assay [9], in assay [10], in assay [11] and in assay [15] was “inactive” each time. For the same compound, the result in assay [8], in assay [12] and in assay [13] was inactive. The max response is -13.5% in assay [14] (measured here: cell count channel max response) and -22.1% in assay [14] (measured here: lipid channel max response).

Consider `N[C@H](Cc1ccc(Cl)cc1)C(=O)O`, for which the values for the activity change, negative = inhibition in assay [1] (at 38 µM (top of the series)) and in assay [16] were 25.5% (inactive) and 7.18% (inactive), respectively. For the same compound, the figures for the Potency in [2] and in [4] were 31.6 µM (active) and > 46 µM (inactive), respectively. In [3] (at 38 µM (top of the series)), the activity, negative = inhibition was -4.9% (inactive). The Potency result in assay [6], in assay [7], in [17], in assay [18], in assay [19] and in assay [10] was “inactive” throughout. Moreover, the Potency result in assay [22], in assay [11], in assay [24] and in [15] was “inactive” in each case. Also, the outcome in assay [8], in assay [20], in [21], in assay [23], in assay [12] and in [13] was inactive.

With `c1ccc(N2CCN(CCCOc3ccc4c(c3)OCO4)CC2)cc1`, the Potency is 12.6 µM (active) in assay [2]; > 46 µM (inactive) in [4]; > 46 µM (inactive) in assay [5]; 3.16 µM (active) in assay [9]; 0.126 µM (active) in [19]; 5.01 µM (active) in assay [10]. For the same compound, the Potency result in assay [6], in [18], in [25], in [24] and in assay [15] was “inactive” each time.
